Rango release inh = qHTS Assay for Inhibitors of RanGTP induced Rango (Ran-regulated importin-beta cargo) - Importin beta complex dissociation | Snurportin-1 (Homo sapiens) + GTP-binding nuclear protein Ran (Homo sapiens) + Importin … | Biochemical FRET Rango-importin beta, RanGTP-induced dissociation | Potency, µM (series often up to 46.1 µM) | 0.071% of 340,000 active; also: nearly all actives have a fitted effect of over 45% in size
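Rango/importin beta premix (0.1/0.25 uM final), PBS + 1 mM DTT + 0.02% Tween-20 + 0.1% BSA; cpd 5 min RT; FRET pre-read; + RanGTP-RCC1 (0.6 uM Ran, 2 mM GTP, 0.2 uM RCC1); 45 min RT; FRET post-read, ex 430, em 486/530 nm.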
KCNH2 WT inh = qHTS for Inhibitors of KCHN2 3.1: Wildtype qHTS; Voltage-gated inwardly rectifying potassium channel KCNH2 (Homo sapiens), Q12809; U2OS, BacMam KCNH2, thallium flux FluxOr; active compounds read low; activity change, % at 1.84 µM; 0.37% of 340,000 active;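 active = maximum activity change below -70%; inconclusive = maximum activity change between -70% and -50%; inactive = maximum activity change above -50%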
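U2OS cells transduced with wild-type KCNH2 virus are loaded with FluxOr dye for 45 min, and thallium flux is measured in kinetic reads before and after stimulation buffer. Rate constants are normalized to DMSO controls.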
Rango-impB inh = qHTS Assay for Inhibitors of Rango (Ran-regulated importin-beta cargo) - Importin beta complex formation. Potency, µM (titrated, usually from 92.2 µM). 0.031% of 340,000 active. Rango CFP/YFP FRET sensor + importin beta, 45 min; also: nearly all actives have a fitted effect of over 15% in size
Target sequence (Q14974 whole entry, looked up): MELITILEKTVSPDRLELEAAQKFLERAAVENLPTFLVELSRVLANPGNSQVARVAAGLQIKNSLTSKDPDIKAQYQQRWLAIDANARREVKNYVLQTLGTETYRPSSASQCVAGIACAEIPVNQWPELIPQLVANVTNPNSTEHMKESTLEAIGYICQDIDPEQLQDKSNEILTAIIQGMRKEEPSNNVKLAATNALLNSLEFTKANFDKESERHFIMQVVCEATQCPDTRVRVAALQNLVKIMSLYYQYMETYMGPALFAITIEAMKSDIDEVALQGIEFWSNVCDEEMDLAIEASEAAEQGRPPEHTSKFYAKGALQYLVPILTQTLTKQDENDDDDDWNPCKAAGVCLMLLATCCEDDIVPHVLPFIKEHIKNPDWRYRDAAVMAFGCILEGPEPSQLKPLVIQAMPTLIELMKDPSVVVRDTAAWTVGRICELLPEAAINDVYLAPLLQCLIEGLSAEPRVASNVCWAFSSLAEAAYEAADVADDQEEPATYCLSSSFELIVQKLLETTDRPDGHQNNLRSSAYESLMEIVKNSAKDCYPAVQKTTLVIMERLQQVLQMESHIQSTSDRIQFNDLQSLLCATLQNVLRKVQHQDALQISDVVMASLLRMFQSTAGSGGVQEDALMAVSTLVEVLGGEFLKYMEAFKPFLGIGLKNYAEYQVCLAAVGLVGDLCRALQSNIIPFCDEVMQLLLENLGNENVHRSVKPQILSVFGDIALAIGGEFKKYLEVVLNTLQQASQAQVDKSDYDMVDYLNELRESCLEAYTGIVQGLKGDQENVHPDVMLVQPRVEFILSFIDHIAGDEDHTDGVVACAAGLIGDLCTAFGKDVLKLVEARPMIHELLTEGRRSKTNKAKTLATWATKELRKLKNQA
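Inhibition scored from the CFP 486 nm/YFP 530 nm FRET ratio 45 min after adding 0.125 microM importin beta to 50 nM Rango biosensor preincubated 5 min with compound (room temperature, PBS with DTT, Tween-20, BSA). No-importin wells as positive control.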
KCNH2 3.1 inh = qHTS for Inhibitors of KCHN2 3.1: Mutant qHTS | Potassium voltage-gated channel subfamily H member 2, brain isoform KCNH2 3.1 (human) | 0.95% of 340,000 active | activity change, % (tested at about 1.8 µM) | AID 720553, 2013 | U2OS KCNH2 3.1, thallium flux FluxOr; active compounds read low;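 active = maximum activity change below -70%; inconclusive = maximum activity change from -70% to -50%; inactive = maximum activity change above -50%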;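 also: thallium influx rate constant from kinetic fluorescence after stimulation buffer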
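Kinetic fluorescence (2 min after stimulation buffer) measures Tl+ influx through KCNH2 3.1 expressed by viral transduction in U2OS cells; the rate constant is normalized against DMSO controls serving as positive and negative references.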
Numbers stand for hits; - = inactive; ? = inconclusive; . = not tested or not shown. Sampled rows, rich in hits. Any-hit rate of the full collection: about 1.3%. Unless noted, calls follow the shape of the full dose curve.

SMILES	Rango release inh	KCNH2 WT inh	Rango-impB inh	KCNH2 3.1 inh
Cc1ccc(NC(=O)C2CCN(C(=O)c3ccco3)CC2)cc1	-	-	-	-85
S=C(NCc1ccc(Cl)cc1)NCc1ccccn1	-	-	-	-
CN(C(=S)Nc1ccccc1F)C1(c2ccccc2Cl)CCCCC1=O (centres undefined)	-	-	-	-
Cc1cccc(OCCCC(=O)Nc2nnc(C3CCCO3)s2)c1C (centres undefined)	-	-	-	-
CCOc1cccc2sc(N(CCN(C)C)C(=O)c3cc4ccccc4cc3OC)nc12	-	-	-	-79
COc1ccccc1OCc1ccc(C(=O)Nc2cc(OC)c(OC)c(OC)c2)o1	-	-129.1	-	-
CC(C)(C)NC1=NCCNC(c2ccccc2)=C1	.	-88	.	-
COc1cccc(N2CCN(c3nc(-c4ccccc4C)cc(=O)[nH]3)CC2)c1	-	-	-	-
COc1cccc(CN(CC(=O)NC2CCCC2)C(=O)c2csnn2)c1	-	-	-	-
COC(=O)c1sc(NC(=O)COc2ccccc2C)nc1C	-	-	-	-
CCOC(=O)N1CCN(C(=O)NC2CCCCC2)CC1	-	-	-	-71
CC(=O)Nc1ccc(NC(=O)COC(=O)c2ccc(S(=O)(=O)N(C)c3ccccc3)cc2)cc1	-	-	-	-
CCNCCNC(=O)c1c(O)c2cccc3c2n(c1=O)CCC3	-	-179.2	-	-
NC(=O)C1CCN(C(=O)N2c3ccccc3Sc3ccccc32)CC1	-	-	-	-
CCOc1ccc(CN2CCN(Cc3cccn3-c3nccs3)CC2CCO)cc1 (centres undefined)	-	-134	-	-113
CCCCNc1c(-c2ccc(SC3CCCCC3)c(OC)c2)nc2ccc(Cl)cn12	?	-	?	-97
CC(C)NC(=O)C12CC3CC(C1)CC(C(=O)NC(C)C)(C3)C2	-	-	-	-88
NS(=O)(=O)c1cccc(NC(=O)COC(=O)CN2C(=O)c3ccccc3C2=O)c1	-	-	-	-
CN(C)c1ccc(C2/C(=C(/O)c3ccc(Br)cc3)C(=O)C(=O)N2C)cc1 (centres undefined)	-	-	-	-176
CC1CN(C(=O)c2ccc(NS(=O)(=O)c3ccc(C(C)(C)C)cc3)cc2)CC(C)O1 (centres undefined)	-	-	?	-
CN(CCC(=O)Nc1ccc(Cl)cc1)Cc1ccccc1	-	-	-	-76
CCc1ccc(OCCCC(=O)Nc2nnc(C3CCCO3)s2)cc1 (centres undefined)	-	-248	-	-
COC(=O)c1ccc(C23CC4(C2)[C@H](CN(CC2CCCCC2)[C@@H]4c2ccccc2)C3c2ccc(Cl)nc2)cc1 (some centres undefined)	-	-	-	-
COC(=O)CCC(=O)N1CCCC(CO)(Cc2ccccc2F)C1 (centres undefined)	-	-	-	-
COc1ccc(/C=N/NC(=O)c2ccc(F)cc2)cc1CN1CCc2cc(OC)c(OC)cc2C1C (centres undefined)	-	-91.0	-	-88.0
SMILES	Rango release inh	KCNH2 WT inh	Rango-impB inh	KCNH2 3.1 inh
CC(=O)c1cccc(NC(=O)C(C)OC(=O)/C=C/c2cccs2)c1 (centres undefined)	-	-	-	-
Cc1cc2n(n1)C(c1sccc1C)Nc1ccccc1-2 (centres undefined)	-	-	-	-
N#Cc1ccccc1/C=N/Nc1nc(-c2ccccc2)c2cc(Br)ccc2n1	-	-	-	-
CS(=O)(=O)c1cccc(C(=O)OCCCC(=O)c2ccccc2)c1	-	-	-	-
CC(C)(C)OC(=O)NCCC(=O)Oc1ccc2ccc(=O)oc2c1	9.2µM	-	?	-
CC1=CC(c2ccccc2)n2nc(N)nc2N1 (centres undefined)	?	-	?	-
CCOC(=O)[C@@H]1[C@H]2COc3ccccc3[C@@H]2N2C(=O)N(c3ccc(Cl)cc3)C(=O)[C@]12C	-	-	-	-
